Experimental data taken from ChEMBL document CHEMBL3433997, “St. Jude Leishmania screening dataset” (2016).

Key:
Format in all cases: functional
[1] = target: Solute carrier family 2, facilitated glucose transporter member 1 (Homo sapiens) (UniProt P11166); test: ST_JUDE_LEISH: Cytotoxicity at 2uM final concentration against transgenic Leishmania Mexicana promastigotes LmGLUT1 that are glucose transport deficient and complemented with the human glucose transporter GLUT1. Activity is measured by DNA content using SYBR green in vitro
[2] = target: Hexose transporter 1 (Plasmodium falciparum) (UniProt O97467); test: ST_JUDE_LEISH: Cytotoxicity at 2uM final concentration against transgenic Leishmania Mexicana promastigotes LmPfHT that are glucose transport deficient and complemented with the Plasmodium falciparum hexose transporter. Activity is measured by DNA content using SYBR green in vitro
[3] = target: Glucose transporter (Leishmania mexicana) (UniProt O61059); test: ST_JUDE_LEISH: Cytotoxicity at 2uM final concentration against transgenic Leishmania Mexicana promastigotes LmGT2 that are glucose transport deficient and complemented with the L. Mexicana glucose transporter 2. Activity is measured by DNA content using SYBR green in vitro

Solute carrier family 2, facilitated glucose transporter member 1 (Homo sapiens), sequence (P11166 whole entry): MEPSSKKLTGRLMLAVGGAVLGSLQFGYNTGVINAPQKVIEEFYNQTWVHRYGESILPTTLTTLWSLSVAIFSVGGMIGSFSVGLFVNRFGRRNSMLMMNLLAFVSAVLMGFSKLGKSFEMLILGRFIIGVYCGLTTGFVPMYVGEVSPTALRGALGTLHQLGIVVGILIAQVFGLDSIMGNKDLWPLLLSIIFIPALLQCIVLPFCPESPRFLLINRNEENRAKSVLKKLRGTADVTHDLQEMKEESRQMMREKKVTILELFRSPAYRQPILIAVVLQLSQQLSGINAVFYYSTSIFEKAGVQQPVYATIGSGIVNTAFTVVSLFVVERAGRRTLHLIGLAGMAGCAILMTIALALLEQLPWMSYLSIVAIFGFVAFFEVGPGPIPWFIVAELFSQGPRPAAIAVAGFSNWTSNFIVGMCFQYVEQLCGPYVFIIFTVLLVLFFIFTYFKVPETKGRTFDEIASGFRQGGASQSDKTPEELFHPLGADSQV

Structure (SMILES) | inhibition [1] [%] | inhibition [2] [%] | inhibition [3] [%]
CCN(CC)CCNC(=O)c1ccc(NC(=O)c2ccc(-c3cc(NC(=O)CC4CCCC4)ccc3C)cc2)cc1 | 2.1 | 1.64 | 2.4
CCc1ccc(-n2c(=O)c3cccnc3n2CC(=O)NC2CCCC2)cc1 | 1.13 | -0.35 | -1.74
O=C(/C=C/c1ccc(Cl)c(Cl)c1)NCCCCCN1CCC(NC(=O)Nc2ccc(Br)cc2)CC1 | -0.66 | -0.06 | -0.46
O=C(NCCCCN1CCC2c3cccc(O)c3CCC21)c1ccc(-c2ccccc2)cc1 (stereo not drawn) | 6.05 | 5.38 | 3.69
FC(F)(F)c1ccc2[nH]c(-c3ccc(-c4ccc(CNCc5cnn(-c6ccccc6)n5)cc4)s3)nc2c1 | 2.88 | 1.1 | 2.24
Cn1nc(-c2ccc(CN[C@@H]3CCc4ccc(O)cc43)cc2)c2cnc(NC3CCCC3)nc21 | 0.66 | -1.03 | -0.55
COc1ccc(-c2cccc(CNC3CCN(CC4Cn5c(=O)ccc6ccc(F)c4c65)CC3)c2)cc1 (stereo not drawn) | 10.7 | 10 | 8.16
O=C(/C=C/c1ccc(I)cc1)NCCCCCN1CCC(c2c[nH]c3ccc(O)cc23)CC1 | 1.49 | 1.64 | 1.49
CCCCCCCCCC(=O)NCC1CC(Br)=NO1 (stereo not drawn) | -2 | -0.61 | -1.46
O=C(Nc1cccc(C(F)(F)F)c1)c1cc([N+](=O)[O-])cc2cn[nH]c12 | 6.35 | 5.74 | 1.24
CCOC(=O)c1[nH]c2ccc(F)cc2c1NC(=O)CN1CCN(c2cccc(C(F)(F)F)c2)CC1 | 0.03 | 0.43 | -2.97
Cc1csc2nc(-c3ccccn3)nc(Nc3ccncn3)c12 | 1.73 | 3.39 | 1.79
CN1CCC(N2CCN(c3ccc4c(=O)nc(CCc5cccc(F)c5F)n(CC(=O)N(C)Cc5ccc(-c6ccc(C(F)(F)F)cc6)cc5)c4n3)CC2)CC1 | -0.12 | 0.33 | 6.67
CC(C)CC(NC(=O)c1ccc(F)cc1)C(=O)N[C@H](/C=N/N1CCNC1=O)CC(C)C (stereo partly drawn) | 3.16 | 4.41 | 3.66
CCc1ccc(-c2cnc(N)c3cc(-c4ccnc(N)n4)ccc23)cc1 | -0.81 | -4.63 | -1.72
COc1ccc2nccc([C@@H](O)CN3CCC(NC(=O)Cc4cccc5c(Br)cccc45)CC3)c2c1 | 14.1 | 9.54 | 10.9
CCCNC[C@@H](O)[C@H](Cc1ccccc1)NC(=O)c1cc2c3c(c1)c(CC)cn3CCS(=O)(=O)N2C | -2.56 | 0.74 | 0.44
c1cc(Nc2nccc(-c3cnn4ncccc34)n2)cc(-c2cnco2)c1 | 35.9 | 45.8 | 63.1
CCOc1ccc(C(=O)Nc2cc(Br)c3c(c2)CNCC3)cc1Cl | 1.83 | 2.23 | -0.05
O=C(Nc1ccc2[nH]c(-c3ccc4nc(NC(=O)C5CCCCC5)sc4c3)nc2c1)C1CCCCC1 | 0.5 | -0.34 | -1.71
COc1ccc2nccc([C@@H](O)CN3CCC(NC(=O)c4ccc(CN5CCN(c6cccc(C)c6)CC5C)cc4)CC3)c2c1 (stereo partly drawn) | 4.12 | 1.46 | -3.5
N#Cc1ccc(-c2cnc3ccc(NCc4ccc(S(N)(=O)=O)cc4)nn23)cc1 | 2.42 | 1.16 | 0.38
O=c1ccc(CNc2nc(NCCc3ccccc3)nc3cc(Cl)ccc23)c[nH]1 | 1.81 | 0.69 | 1.95

Structure (SMILES) | inhibition [1] [%] | inhibition [2] [%] | inhibition [3] [%]
O=C(N[C@H]1CCN(Cc2ccc(OC3CCN(Cc4ccccc4)CC3)c(Cl)c2)C1)c1ccc(Cl)c(Cl)c1 | 0.44 | 2.06 | 1.75
CCOC(=O)c1ccc(NC(=O)Nc2ccc(-c3cccc(-c4nc5cc(F)ccc5[nH]4)c3)cc2)cc1 | 2.36 | 2.86 | 1.54
N#Cc1ccc2c(c1)CCN(CCC1CCC(NC(=O)Nc3ccnc4ccccc34)CC1)C2 (stereo not drawn) | 4.82 | 3.39 | 1.75
COc1ccc2[nH]c(C)cc(=NN=Cc3ccc(F)cc3)c2c1 | 4.47 | 5.21 | 1.88
CC(C)c1ccc(NC(=O)c2ccc(CN3CCCN(Cc4cccc(O)c4)CC3)cc2)cc1 | 2.95 | 4.76 | 5.15
O=C(NCCCCCN1CCC(c2c[nH]c3ccccc23)CC1)Nc1ccc(Br)cc1 | -0.87 | -1.37 | -0.48
CC(=O)Nc1ccc(C(=O)Nc2cccc(-c3ccc(-c4nc5ccccc5[nH]4)s3)c2)cn1 | 4.38 | 1.07 | 5.88
O=C(Nc1cccc2ccccc12)N1CCc2cc3nccc(N4CCN5CCC[C@H]5C4)c3cc21 | 5.08 | 2.82 | 4.23
N#Cc1cccc(NC(=O)Nc2cccc(-c3cccc(-c4nc5ccccc5[nH]4)c3)c2)c1 | 5.25 | 5.22 | 3.75
COc1cc(C=NN=c2cc(C)[nH]c3ccccc23)cc(OC)c1OC | 3.56 | 4.95 | 1.6
COc1ccc(CCN2CCC(CN(C)Cc3cnn(-c4ccccc4)c3)CC2)cc1 | 4.24 | 6.13 | 7.63
COc1ccc(NC(=O)[C@H](CC(C)C)Nc2cc(C)nc(NCCc3ccccc3OC)n2)cc1 | 1.28 | 2.79 | 0.24
CCOC(=O)CNC(=O)c1cc(=O)c2ccccc2o1 | 0.86 | 0.78 | 0.44
CC(C)C1C(O)=C(c2ccc3ccccc3c2)C(=O)N1CC1CCCCC1 (stereo not drawn) | 1.23 | 1.04 | -8.52
Cc1cccc2nc(-c3cccc(-c4cccc(CNCCCN5CCCC5=O)c4)c3)[nH]c12 | -0.74 | -0.59 | -1.17
CCOC(=O)[C@H](Cc1cc([N+](=O)[O-])c(Oc2ccc(OC)c(Cc3ccc(OC)c(C(C)C)c3)c2)c([N+](=O)[O-])c1)NC(=O)C(F)(F)F | 10.8 | 9.19 | 12.6
Clc1ccc(CNC2CCN(CC3CCCCC3)CC2)cc1 | 5.87 | 11.2 | 10.2
Cn1cnc2c(Nc3ccncc3)nc(-c3ccc(OC(F)(F)F)cc3)nc21 | 2.51 | 1.84 | 2.19
CC(=O)c1ccc(NC(=O)Nc2ccc(N(C)c3ccnc(NC4CC4)n3)cc2)cc1 | -0.95 | -3.95 | 0.62
Cc1ccc2[nH]c(C)c(Br)c(=O)c2c1 | -1 | -2.07 | -3.38
O=C(NCCCN(Cc1ccc(F)cc1)c1ccccn1)C(c1cc2ccccc2o1)N1CCN(C(c2ccccc2)c2ccccc2)CC1 (stereo not drawn) | 3.35 | 3.69 | 1.89
Cc1cccc(CCCNC(=O)CN(c2cccc(C(F)(F)F)c2)S(=O)(=O)c2ccc(C(F)(F)F)cc2)c1 | 5.38 | 4.48 | 4.63
CCc1ccc(-n2cc(C(=O)c3cc(Br)ccc3O)cc(C#N)c2=O)cc1 | 3.35 | 3.08 | 2.28
